Tau ThT inhib: blocks human tau fibril formation measured by thioflavin T. Potency, µM (series often up to 57.4 µM), actives largely listed as inhibitors. recombinant tau K18 P301L, heparin-induced fibrillization, ThT fluorescence. 270,000 tested, 2.1% active. P10636. AID 1460; note: nearly all actives have a fitted effect of over 55% in size
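K18 P301L tau (15 uM + 0.24 uM Alexa 594-tagged), heparin 20 uM, NaOAc pH 7, 6 h 37 C; ThT 30 uM, 1 h RT, ex 450/em 510 nm.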
TRb-SRC2 inh: inhibitors of human thyroid hormone receptor beta-SRC2 interaction | TRbeta-SRC2 peptide binding, fluorescence polarization; receptor liganded with 1 µM T3 | Potency, µM (top dose mostly 106 µM), actives largely listed as inhibitors | 280,000 tested, 0.065% active | AID 1469; note: nearly all actives have a fitted effect of over 50% in size
Target sequence (P10828 whole entry, looked up): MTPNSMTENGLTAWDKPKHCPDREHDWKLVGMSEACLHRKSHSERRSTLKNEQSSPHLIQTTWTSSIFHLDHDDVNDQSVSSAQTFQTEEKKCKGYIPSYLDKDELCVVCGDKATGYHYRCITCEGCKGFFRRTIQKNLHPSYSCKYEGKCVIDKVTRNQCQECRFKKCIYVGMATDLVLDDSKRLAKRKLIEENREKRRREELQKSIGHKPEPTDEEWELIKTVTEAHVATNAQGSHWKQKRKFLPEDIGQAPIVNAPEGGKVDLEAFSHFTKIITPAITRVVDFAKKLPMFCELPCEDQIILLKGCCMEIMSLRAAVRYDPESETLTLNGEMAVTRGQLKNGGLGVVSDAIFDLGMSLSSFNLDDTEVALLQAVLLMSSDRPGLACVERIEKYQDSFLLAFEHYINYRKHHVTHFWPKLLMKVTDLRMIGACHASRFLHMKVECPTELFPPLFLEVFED
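Read-out is fluorescence polarization (555 nm excitation, 632 nm emission) of a Texas Red SRC2 coactivator peptide; loss of signal reflects blocked binding to human TRb ligand-binding domain in the presence of 1 uM T3.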
TexasRed fluor: Texas Red fluorescence interference in TRb-SRC2 counter-screen; Potency, µM (series often up to 106 µM); TRb/SRC2 Texas Red total fluorescence interference; 280,000 tested, 0.29% active; active = well fitted curve in either direction with a large enough effect; inconclusive = small, poorly fitted or top-dose-only effect
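Flags fluorescent or light-absorbing compounds by total fluorescence, S + 2P, at 555 nm excitation and 632 nm emission. Mixture: 20 nM Texas Red SRC2 peptide, 0.6 uM human TRb LBD, 1 uM T3, 5% DMSO; compound exposure 5 h at ambient temperature.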
Tau fibril FP: inhibitors of human tau fibril formation; P10636; K18 P301L tau heparin fibrillization, Alexa594 FP, 6 h; Potency, µM (series often up to 57.7 µM), actives largely listed as inhibitors; 280,000 tested, 0.39% active; note: nearly all actives have a fitted effect of over 55% in size
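Read-out: fluorescence polarization of Alexa 594-labeled tau (0.24 uM), 555 nm excitation, 632 nm emission. Mixtures held 15 uM unlabeled K18 P301L, compound and 20 uM heparin, pH 7 acetate buffer, incubated 6 hr at 37 C.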
Tau fluor cs: counter-screen for tau fibril formation inhibitors; AID 1463; tau K18 P301L Alexa594 fluorescence, heparin fibrillization; 280,000 tested, 0.93% active; Potency, µM (doses to about 57.7 µM); note: nearly all actives have a fitted effect of over 55% in size
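Human tau K18 P301L (15 uM unlabeled, 0.24 uM Alexa 594-labeled) in 100 mM sodium acetate pH 7 with 20 uM heparin, 6 hr at 37 C. ThT 30 uM added, 1 hr ambient; Alexa 594 FP and total fluorescence read at 555/632 nm.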
Tau fibril TEM: Inhibits tau K18 fibrillization by TEM grading; recombinant tau K18 P301L fibrillization, TEM grading; active compounds read high; AID 1719; fibril grade (0 = clumped fibrils, 4 = only tiny pieces) (no concentration beside the values); shares compounds with Tau ThT inhib; 45 tested, 70% active;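 active = compounds whose electron micrographs showed tau fibrils broken into shorter filaments or fragments, graded high on fibril breakup; inconclusive = micrographs gave an unclear fibril picture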
tau fibril sed: reduces sedimented tau K18 P301L aggregates; shares compounds with Tau ThT inhib; recombinant tau K18 P301L (four-repeat tau fragment), sedimentation SDS-PAGE densitometry; inhibition, % at 100 µM; 110 tested, 50% active; in the data active = inhibition above about 40%; inconclusive = no clear call, values can overlap the other calls; inactive = below about 18%
Large screens that a line does not name were inactive (follow-up assays come after a bar, where shown); [ ] = another dose, or the depositor's remark. Hits are enriched below; roughly 3% of the tested compounds scored in any of these assays. Unless noted, calls come from the whole dose curve; as a rule, active = well fitted curve in the direction sought with a large enough effect; inconclusive = small, poorly fitted or top-dose-only effect, or another doubt; inactive = no such curve, though single readings can be large; an effect the other way counts as inactive or inconclusive.

COc1cc(/C=C/c2ccc(O)cc2)cc(OC)c1	Tau ThT inhib inconclusive, Tau fluor cs 15.8µM[quencher]
NCCc1ccc(O)c(O)c1	Tau ThT inhib inconclusive, Tau fibril FP inconclusive | tau fibril sed inactive
CN(Cc1ccccc1)c1ccc2cc(S(=O)(=O)N3CCCCC3)ccc2n1	none
CC(C)CC(=O)NCC1(N(C)C)CCCCC1	none
CCOC(=O)c1nn(-c2ccccc2)c(=O)c2c(N)sc(C)c12	none (no result: Tau ThT inhib, TRb-SRC2 inh, TexasRed fluor, Tau fibril FP, Tau fluor cs) | tau fibril sed inactive
Cc1ccc(SCc2cc(=O)n(C)[nH]2)cc1	Tau ThT inhib 2.2µM, TRb-SRC2 inh inconclusive, Tau fibril FP inconclusive, Tau fluor cs inconclusive | tau fibril sed inactive
NCCCC[C@H](NC(=O)[C@H](CCCN=C(N)N)NC(=O)[C@H](CO)NC(=O)[C@H](CCCN=C(N)N)NC(=O)[C@@H](N)Cc1ccc(O)cc1)C(=O)N[C@@H](Cc1ccc(O)cc1)C(=O)N[C@@H](CO)C(=O)N[C@@H](CO)C(=O)N[C@@H](Cc1c[nH]c2ccccc12)C(=O)N[C@@H](Cc1ccc(O)cc1)C(=O)O	none (no result: Tau ThT inhib, Tau fibril FP, Tau fluor cs)
COc1ccc(NC(=O)Cn2cc(S(=O)(=O)N3CCN(c4ccccc4F)CC3)c3ccccc3c2=O)cc1Cl	Tau fibril FP 13µM | tau fibril sed inactive
COc1ccc(N=Cc2c(O)cc(C)oc2=O)cc1	none
CC(C)(C)c1ccc(NC(=O)N2CCN(c3ccc([N+](=O)[O-])cn3)CC2)cc1	Tau ThT inhib inconclusive, Tau fibril FP inconclusive, Tau fluor cs inconclusive | tau fibril sed inactive
CC(C)c1ccc(/C=C2\SC(N3CCCC3)=NC2=O)cc1	none
CCOC(=O)c1nn(-c2ccccc2)c(=O)c2c(NC(=O)c3ccccc3)scc12	none (no result: Tau ThT inhib, TRb-SRC2 inh, TexasRed fluor, Tau fibril FP, Tau fluor cs) | tau fibril sed inactive
O=C(c1ccco1)[C@@H]1[C@@H]2C(=O)N(c3ccccc3)C(=O)[C@@H]2C2c3ccccc3C=CN21 (stereo not given in full)	Tau ThT inhib 25.1µM, Tau fibril FP inconclusive
Cc1ccccc1Nc1nc(-c2sc(NC(=O)c3ccccc3)nc2C)cs1	Tau ThT inhib inconclusive, Tau fluor cs inconclusive
CCCC(C)C(=O)Nc1nc(C)c(-c2csc(Nc3cc(Cl)ccc3C)n2)s1 (stereo not given)	Tau ThT inhib inconclusive, Tau fluor cs inconclusive
O=C(/C=C\c1ccccc1)c1ccccc1O	none
COc1ccc(Sc2ccccc2CN(C)C)cc1OC	none
Cc1cc(C)c(N(Cc2ccccc2)S(=O)(=O)c2ccc(OCCNC(=O)c3cc4ccccc4o3)cc2)c(C(=O)NO)c1	none (no result: Tau ThT inhib, Tau fibril FP, Tau fluor cs)
CCCCc1nc2c(c3c1C[C@H](C)OC3)CN(C(=O)Nc1ccc(OC)cc1)CC2	none
O=C(Nc1ccccc1)Nc1ccccc1	none | tau fibril sed inactive

Screening results: PubChem BioAssay, National Center for Advancing Translational Sciences (NCATS)
